Among all 55,000 compounds or so, about 340 (0.62%) were called active. Another 3% or so got no clear call; they are omitted. Calls come from the whole dose curve; as a rule, active = well fitted cell-killing curve with a large enough effect; inconclusive = small, poorly fitted or top-dose-only effect; inactive = no such curve, though single readings can be large or run the other way. The entries come from a sample that favours actives as a whole. Entries that show only a call come without a potency.
Potency is the fitted concentration of half-maximal effect.

The assay in a line: qHTS Screen for Compounds that Selectively Target Cancer Cells with p53 Mutations: Cytotoxicity of p53 Null Cells at the Permissive Temperature. Note: nearly all actives have a fitted effect of over 55% in size. As to conditions: H1299-neo p53 null cells, ATP luminescence, 24 h, 32C; series mostly up to 46.1 µM. The text has this: NIH Chemical Genomics Center [NCGC] NIH Molecular Libraries Screening Centers Network [MLSCN] MLSCN Grant: 1 X01 MH079844-01 Assay Submitter (PI): Dr. SUN, YI, University of Michigan NCGC Assay Overview: Synthetic Lethal Screen for Compounds to Kill Cancer Cells with p53 Mutation. Tumor suppressor gene p53 serves as a major cellular barrier against tumorigenesis. […] The goal of this screening is to identify small molecule probes that selectively kill cancer cells with mutations in p53. This screening was carried out using two lines of H1299 lung cancer cells. The H1299-p53 A138V line express a temperature sensitive p53 mutant (p53ts) in which the mutant p53 protein (A138V) is in the mutant confirmation when grown at 39C (the nonpermissive temperature) and in the wild type conformation when grown at 32C (the permissive temperature). A H1299-neo line (p53 null) grown at both 39C and 32C were used as counter-screens to filter out false positive associated with temperature shifting. The small molecular compounds that selectively target mutant p53-containing cancer cells were selected as candidate probes for further study. A cytotoxicity assay based on the measurement of ATP contents in cells was used in this screen. Concentration-responses of all the compounds in the library collection were determined in qHTS using the cell lines and temperature conditions as above.
NCGC Assay Protocol Summary: Both the H1299-p53A138V and H1299-neo cell lines were provided by Dr.Yi Sun, a PI at the University Michigan. The cells were maintained and cultured at 37C. The resuspended frozen cells were used to plate the cells in the 1536-well assay plates at a density of 600 cells per well in 5 ul medium. The assay plates with the cells were incubated at 37C for 16 to 30 hours before the experiments. The library compounds in DMSO solution were added to the cells in assay plates and incubated 24 hours at 39C (for mutant p53 conformation) or 32C (for normal p53 conformation as control). An ATP_lite assay kit (PerkinElmer) was used to determine the cell viability. Tomaxifen (100uM) was used as the positive control for cell killing. Data were normalized to the controls for basal activity (DMSO only) and 100% killing (100uM tamoxifen). AC50 values were determined from concentration-response data modeled with the standard Hill equation. P53 assay protocol: 1. Reagent; 5 uL H1299-p53A138V or H1299-neo cell cells/well 2. Time; overnight; 37C incubation 3. Compounds; 23 nL; 5.9 nM to 46 uM 4. Controls; 23 nL; Tamoxifen 100 uM 5. Time; 24 hr; 32C incubation 6. Reagent; 3 uL; ATP_Lite reagent 7. Time; 20 min; Room Temperature 8. Detection; Luminescence; Viewlux plate reader Keywords: p53, synthetic lethal, cancer, cell viability, cytotoxicity, H1299 cell line, luminescence, MLSMR, MLSCN, NIH Roadmap, qHTS, NCGC
Consider `CC(C)Oc1ccc(NC(=O)c2cc3ccccc3o2)cc1`, for which the Potency was 10 µM (active). Turning to `CCCCOc1ccc(C(=O)N2CC(=O)Nc3ccc(Br)cc3C2c2ccc(F)cc2)cc1` (stereo not given), the Potency result is “inactive”.

`Cc1ccc(Cn2c(C)c3cnn(CC(=O)N4CCC5(CC4)OCCO5)c(=O)c3c2C)cc1`: the Potency result is “inactive”. In the case of `CC(C)(C)c1ccc(S(=O)(=O)Nc2ccc(O)c(Sc3nc4ccccc4s3)c2)cc1` it was “inactive”.

Take `Cn1cc(/C=C/c2nc3ccccc3c(=O)n2-c2ccccc2)c2ccccc21`: the Potency result was “inactive”.

The record behind these values is PubChem BioAssay AID903 (National Center for Advancing Translational Sciences (NCATS), 2007).
